Measured values published in PubChem BioAssay (NCI).
“And” between values parts separate entries of the source, which are not always exact repeats. Identical values can stand only once. This is part of a sample that, as a whole, favours compounds with a hit. Of some 83,000 tested, about 20% had one in any assay.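 Compound tested at a single concentration for 48 hours in 96-well plates; a percent growth value below 10 was scored as active.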 The source made the active and inactive calls.

What was measured:
Experiment in all cases: NCI-60 one-dose screen, 48 h (100 = growth as untreated, 0 = no growth, -100 = all killed)
Conditions in all cases: 10 µM unless noted
[1] = system: NCI-H23 lung
[2] = system: NCI-H226 lung
[3] = system: NCI-H322M lung
[4] = system: HOP-62 NSCLC
[5] = system: NCI-H460 lung
[6] = system: HOP-92 NSCLC
[7] = system: NCI-H522 lung
[8] = system: A549/ATCC NSCLC
[9] = system: 786-0 renal
[10] = system: COLO 205 colon

Measured: growth

CCCCCCCCCCCCCCCCN(CC)CC
inactive: [3] 14.5%
active: [1] -93.1% | [2] -65.9% | [4] -54.4% | [5] 1.87% | [6] -67.9% | [7] -82.4% | [8] -69.5% | [9] -86.1% | [10] -62.5%

Cc1ccc2nc(-[n+]3cc4ccccc4cc3C)ccc2c1
inactive: [1] 19.1% | [2] 53.7% | [3] 85.2% | [4] 37.1% | [5] 29.5% | [7] 26.2% | [8] 43.1% | [9] 81.2%
active: [6] 5.49% | [10] -11.8%

CCC(=O)Sc1ccccc1C(=O)Nc1ccc(Cl)cc1
inactive: [1] 46.1% | [2] 52.7% | [3] 55.4% | [4] 76.5% | [5] 34.5% | [6] 16.3% | [7] 67.3% | [8] 76.5% | [9] 57% | [10] 84.7%

Oc1c(Br)cc(Cl)cc1C(c1cc(Cl)cc(Br)c1O)C(Cl)(Cl)Cl
inactive: [2] 33.4% | [3] 15.2% | [4] 59.2% | [8] 14% | [9] 26.9% | [10] 59.2%
active: [1] 5.88% | [5] 1.1% | [6] -33.5% | [7] -9.4%

CCCCCCCCCCCCCCNCc1ccccc1
inactive: [1] 75.7% | [2] 60.1% | [3] 106% | [4] 94.1% | [5] 77.4% | [6] 48.8% | [7] 75.8% | [8] 108% | [9] 67.8%
active: [10] -40.9%

CCCCCCCCCCCCCCCC[N+](C)(CCO)Cc1cnc[nH]1 (stereo unspecified)
active: [1] -3.12% | [2] -4.89% | [4] -64.2% | [5] -93.3% | [6] -55.8% | [7] -72.2% | [8] -36.1% | [9] -40.1% | [10] -100%
inactive: [3] 20.3%

Oc1c(Br)c(Br)c(O)c(Br)c1Br
inactive: [1] 92.5% | [2] 113% | [3] 105% | [4] 146% | [5] 120% | [6] 142% | [8] 118% | [9] 111%
active: [7] -88% | [10] -34.4%

Cn1c2ccccc2c2nnc(N/N=C/c3ccccn3)nc21
active: [2] 5.03% | [4] 4.96% | [5] -11.5% | [9] -21.6% | [10] -8.79%
inactive: [1] 19.3% | [3] 11.8% | [6] 14.5% | [7] 18.2% | [8] 21.1%

CNc1ccc2c(c1)c1ccccc1n2C
inactive: [1] 85.2% | [2] 101% | [3] 98.4% | [4] 100% | [5] 108% | [6] 99.5% | [7] 92.4% | [8] 105% | [9] 105% | [10] 111%

O=C(/C=C/c1cccc(Cl)c1)c1ccccc1
inactive: [1] 95.5% and 97.5% | [2] 94.2% and 74.4% | [3] 90.7% and 81.9% | [4] 112% and 89.9% | [5] 101% and 95.9% | [6] 88.1% | [7] 82.3% and 48.4% | [8] 83.6% and 86.7% | [9] 88.3% and 77.5% | [10] 115% and 105%

O=C(Nc1ccccc1)Oc1c(Cl)c(Cl)c(Cl)c(Cl)c1Cl
inactive: [1] 93.8% and 93.2% | [2] 96.2% and 88.3% | [3] 94.1% and 106% | [4] 101% and 78.8% | [5] 109% and 103% | [6] 74.9% and 63.8% | [7] 87.9% | [8] 106% and 91.9% | [9] 105% and 97.1% | [10] 97.9% and 106%

Cc1ccc2nc(C[n+]3ccc4ccccc4c3)ccc2c1
inactive: [1] 42% | [2] 68.9% | [3] 97.6% | [4] 69.9% | [5] 55% | [6] 28% | [7] 47.1% | [8] 51.7% | [9] 92.2% | [10] 27.3%

CC(=O)C(=Cc1ccc(C=C(C(C)=O)C(C)=O)cc1)C(C)=O
active: [1] 4.19% | [2] -14.5% | [7] -53.9% | [9] 2.51% | [10] -70.9%
inactive: [3] 102% | [4] 83.2% | [5] 36.2% | [6] 81.6% | [8] 84.2%

CCC(c1cccc(O)c1)C(CC)c1cccc(O)c1 (stereo unspecified)
inactive: [1] 78.7% | [2] 82.7% | [3] 59.5% | [4] 83.8% | [5] 59.4% | [6] 57% | [7] 56.3% | [8] 67.8% | [9] 74.8% | [10] 61.9%

CC(C)c1ccc2nc3ccc(C(=O)NCCN4CCN(c5ccccc5)CC4)cn3c(=O)c2c1
inactive: [1] 50.5% | [2] 38.4% | [3] 86.8% | [4] 90.9% | [5] 65.2% | [6] 58.1% | [7] 67.4% | [8] 57.3% | [9] 34.4% | [10] 45.8%

N#CC1C(=O)SC2c3ccccc3C(=O)c3ccccc3C12 (stereo unspecified)
inactive: [1] 104% | [2] 94.8% | [3] 98.8% | [4] 96.1% | [5] 96.9% | [6] 71.8% | [7] 94.9% | [8] 84.9% | [9] 96.8% | [10] 107%

O=C(/C=C/C=C/c1ccccc1)c1ccco1
inactive: [1] 92.2% | [2] 109% | [3] 110% | [4] 117% | [5] 94.7% | [6] 96.1% | [7] 38% | [8] 101% | [9] 104% | [10] 103%

O=C(Oc1cccc2cccnc12)c1ccccc1
inactive: [1] 94.3% and 103% | [2] 110% and 102% | [3] 107% and 117% | [4] 98.8% and 106% | [5] 87.1% and 109% | [6] 91% and 110% | [8] 100% and 103% | [9] 100% and 107% | [10] 84.8% and 106%
-4.17% (active) and 98.3% (inactive): [7]

CN(C)c1ccc(/C=N/N=C(\C#N)[S][Sn]([Cl])([c]2ccccc2)[c]2ccccc2)cc1
inactive: [1] 28.6% | [3] 84.1% | [4] 84.5% | [5] 84.3% | [8] 78.3% | [9] 10.8%
active: [2] -69.4% | [6] -15.6% | [7] -81.4% | [10] -51.6%

Cc1ccc(C(=Nc2ccccc2)N=P(c2ccccc2)(c2ccccc2)c2ccccc2)cc1
active: [1] -24.5% | [2] -46.2% | [3] -29.4% | [4] -90.2% | [5] -75.2% | [6] -43.1% | [7] -55.8% | [8] 6.89% | [9] -55% | [10] -87.8%

N#CSCc1c(Cl)cccc1Cl
inactive: [1] 34.7% | [2] 99.3% | [4] 79.1% | [5] 106% | [6] 53.7% | [7] 43.8% | [8] 97.6% | [9] 71.5% | [10] 49.6%

CN1c2ccccc2C(C)(C)C12C=Cc1cc(O)ccc1O2 (stereo unspecified)
active: [6] -6.47% | [7] -15.6%
inactive: [1] 52.3% | [2] 89% | [4] 82.8% | [5] 67.9% | [8] 75.2% | [9] 87.1% | [10] 78.2%

O=C(Nc1ccccc1)c1cc(Cl)ccc1O
inactive: [1] 53% | [2] 74% | [4] 63.5% | [5] 37.4% | [6] 14.5% | [7] 10.3% | [8] 33.7% | [9] 59.7% | [10] 109%

CCCCCCC(C)c1ccccc1O (stereo unspecified) (tested in a mixture with another compound)
inactive: [1] 90.2% | [2] 109% | [3] 117% | [4] 99% | [5] 101% | [6] 69.1% | [7] 105% | [8] 100% | [10] 108%
